Reference: PubChem BioAssay (EPA / NIEHS)
Calls of active or inactive are those of the source. Rule for the calls: active = hit-call score of the fitted dose curve at least 0.9, where 1 is the maximum; inactive = score below 0.9.

Test: ATG_M_61_CIS: Attagene CIS-FACTORIAL HepG2 Assay for M61 Transcription Factor (Internal Marker) (AID 2282937)
Details: HepG2 Attagene CIS-FACTORIAL M61 internal marker reporter; actives raise or lower the signal
Protocol: ATG_CIS is a cell-based, multiplexed-readout assay that uses HepG2, a human liver cell line, with measurements taken at 24 hours after chemical dosing in a 24-well plate.ATG_M_61_CIS is one of 52 assay component(s) measured or calculated from the ATG_CIS assay. It is designed to make measurements of mRNA induction, a form of inducible reporter, as detected with fluorescence intensity signals by Reverse transcription polymerase chain reaction (RT-PCR) and Capillary electrophoresis technology.Data from the assay component ATG_M_61_CIS was analyzed into 1 assay endpoint. This assay endpoint, ATG_M_61_CIS, was analyzed with bidirectional fitting relative to DMSO as the negative control and baseline of activity. Using a type of inducible reporter, measures of mRNA for gain or loss-of-signal activity can be used to understand the background control at the transcription factor-level as they relate to the gene . Furthermore, this assay endpoint can be referred to as a secondary readout, because this assay has produced multiple assay endpoints where this one serves a background control function. To generalize the intended target to other relatable targets, this assay endpoint is annotated to the background measurement intended target family, where the subfamily is internal marker.
Human liver HepG2 cells are transiently transfected with multiple reporter transcription units (MRTUs) in 6-well plates using FuGene 6 reagent (Roche; 3 ml FuGene/1 mg DNA). The MRTU constructs are regulated by a cis-regulating element (promoter). […] A major difference between the CIS and TRANS system is that in CIS activities of endogenous TFs are measured, whereas the TRANS assay evaluates changes in activities of exogenous, chimeric NR-Gal4 proteins. […] At the end of 24 hour incubation, total RNA was isolated using TriZol reagent (Invitrogen). The isolated RNA is then reverse-transcribed using oligo(dT) primer and Mo-MLV reverse transcriptase (Invitrogen) with DNAse I (Ambion) treatment for 30 min. The one-tenth of the produced cDNA was amplified by PCR using Taq DNA polymerase (Invitrogen) and two reporter sequence-specific primers. The PCR products were fluorescently labeled by primer extension with 6-arboxyfluorescein (6-FAM) 5'-labeled reporter sequence-specific primer (2 min at 95 C, 20 s at 68 C and 10 min at 72 C) and these products were digested with 5U of HpaI (New England Biolabs) for 2h at 37 C. The fragments were purified using Qiaquick PCR columns (Qiagen), analyzed on an ABI 3130xL genetic analyzer (Applied Biosystems) with peak positions identified by using a set of X-rhodamine (ROX)-labeled MapMarker1000 molecular weight standards (BioVentures). The raw capillary electrophoresis data was processed using Attagraph software (Attagene).
With `Cc1cc2c3c(c1)C(c1ccccc1)=N[C@@H](NC(=O)c1ccncc1)C(=O)N3CC2` the outcome was “inactive”.
For `ClC1=C(Cl)[C@]2(Cl)[C@@H]3[C@@H]4C[C@@H]([C@H]5O[C@@H]45)[C@@H]3[C@@]1(Cl)C2(Cl)Cl`, the outcome was “inactive”.
With `CCCCCCOC(=O)c1ccccc1C(=O)OCCCCCC` the outcome was “inactive”.
In the case of `O=C(O)C(F)(F)C(F)(F)C(F)(F)C(F)(F)C(F)(F)C(F)(F)C(F)(F)C(F)(F)C(F)(F)F`, the outcome is reported as “inactive”.
In the case of `OCC(O)CO`, the outcome is reported as “inactive”.
With `Oc1ccc(C(c2ccc(O)cc2)(C(F)(F)F)C(F)(F)F)cc1` the outcome was “inactive”.
For `C=CC(N)=O`, the outcome was “inactive”.
For `ClC1=C(Cl)[C@]2(Cl)[C@@H]3[C@H]4C[C@H]([C@@H]5O[C@H]45)[C@@H]3[C@@]1(Cl)C2(Cl)Cl`, the outcome was “inactive”.
In the case of `c1ccc(-c2ccccc2)cc1`, the outcome is reported as “inactive”.
For `O=C(NC(=O)c1c(F)cccc1F)Nc1cc(Cl)c(OC(F)(F)C(F)F)c(Cl)c1`, the outcome was “inactive”.
For `CC(c1ccc(O)cc1)(c1ccc(O)cc1)c1ccc(O)cc1`, the outcome was “inactive”.
For `CCC(C)(c1ccc(O)cc1)c1ccc(O)cc1`, the outcome was “inactive”.
With `ClC1=C(Cl)[C@]2(Cl)[C@@H]3[C@@H](Cl)[C@H]4O[C@H]4[C@@H]3C1(Cl)C2(Cl)Cl` the outcome was “inactive”.
In the case of `Sc1ccccc1`, the outcome is reported as “inactive”.
For `O=C(O)C(F)(F)C(F)(F)C(F)(F)C(F)(F)C(F)(F)F`, the outcome was “inactive”.
In the case of `Cc1cc(-c2ccc(N)c(C)c2)ccc1N`, the outcome is reported as “inactive”.
In the case of `CC(C)C(=O)OCC(C)(C)C(OC(=O)C(C)C)C(C)C` (stereo not given), the outcome is reported as “inactive”.
In the case of `CC#Cc1cc(C)nc(Nc2ccccc2)n1`, the outcome is reported as “inactive”.
In the case of `O=S(=O)(O)C(F)(F)C(F)(F)C(F)(F)C(F)(F)C(F)(F)C(F)(F)F`, the outcome is reported as “inactive”.
For `Clc1ccc(C(c2ccccc2Cl)C(Cl)(Cl)Cl)cc1` (stereo not given), the outcome was “inactive”.
With `O=NN(c1ccccc1)c1ccccc1` the outcome was “inactive”.
For `Cc1ccccc1[N+](=O)[O-]`, the outcome was “inactive”.
In the case of `NS(=O)(=O)C(F)(F)C(F)(F)C(F)(F)C(F)(F)C(F)(F)C(F)(F)C(F)(F)C(F)(F)F`, the outcome is reported as “inactive”.
In the case of `Cc1ccc(O)c(C)c1`, the outcome is reported as “inactive”.
In the case of `CCSC(=O)N(CC)C1CCCCC1`, the outcome is reported as “inactive”.
With `CN(C)c1nc(=O)n(C2CCCCC2)c(=O)n1C` the outcome was “inactive”.
With `Cc1cccc([N+](=O)[O-])c1` the outcome was “inactive”.
In the case of `CN(C)CCO`, the outcome is reported as “inactive”.
For `O=C(N[C@H]1CN2CCC1CC2)c1cc2ccoc2cn1`, the outcome was “inactive”.
With `O=S(=O)(O)C(F)(F)C(F)(F)C(F)(F)C(F)(F)F` the outcome was “inactive”.
In the case of `CO/C=C(/C(=O)OC)c1ccccc1COc1cccc(C(F)(F)F)n1`, the outcome is reported as “inactive”.
With `c1cc2ccc3cccc4ccc(c1)c2c34` the outcome was “inactive”.
With `CCCCCCCCOC(=O)c1ccccc1C(=O)OCCCCCCCC` the outcome was “inactive”.
In the case of `COc1ccc(O)c(C(C)(C)C)c1`, the outcome is reported as “inactive”.
In the case of `CCCCCCCCCc1ccc(O)cc1`, the outcome is reported as “inactive”.
In the case of `COS(=O)(=O)OC`, the outcome is reported as “inactive”.
In the case of `Clc1ccc(Cl)cc1`, the outcome is reported as “inactive”.
In the case of `Cc1cccc(C)c1N`, the outcome is reported as “inactive”.
In the case of `CC(C)(c1ccccc1)c1ccc(O)cc1`, the outcome is reported as “inactive”.
For `Nn1cnnc1`, the outcome was “inactive”.
